Data on 14 compounds can be found in the supplement of paper PMC6522484.

The test system of assay [1] is DLD1. Briefly: cell viability (CellTiter-Glo) relative to plate median (fraction of plate median); higher = more viable cells. The settings on record: 5 µM; treatment time 24 h; reporter: 7TFP. Put shortly: (§1)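 After seeding in 384-well plates, colorectal cancer cell lines carrying stable lentiviral TCF/Wnt firefly luciferase reporters (7TFP or TCF4/Wnt) were left 24 h. Library compounds were then added at a final 5 µM for 24 h. A Tecan F500 reader measured firefly luciferase or CellTiterGlo luminescence on parallel plates, with each well normalised to the plate median by webcellHTS2 (additive, no log transformation), and two independent replicates averaged.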

Another assay deals with HCT116. Described as above. The settings on record: 5 µM; treatment time 24 h; reporter: TCF4/Wnt. Put shortly: as §1
Assay [2] relates to SW480. The description is as above. The settings on record: 5 µM; treatment time 24 h; reporter: 7TFP. Put shortly:
as §1

In assay [3] the test system is DLD1. The assay can be described thus: TCF/Wnt firefly luciferase reporter signal relative to plate median (fraction of plate median); higher = higher Wnt reporter signal. The settings on record: 5 µM; treatment time 24 h; reporter: 7TFP. Put shortly:
as §1

Assay [4] deals with SW480. The assay is described as above. The settings on record: 5 µM; treatment time 24 h; reporter: 7TFP. Put shortly: as §1

Molecules are shown by their SMILES. ± gives the standard deviation of the averaged measurements.

Regarding `CCC(C)C(=O)OC1CC2(C)C(c3ccoc3)OC(=O)CC23OC2(C)OC34C(OC(=O)C(C)C)C3(O)C(OC(=O)C5(C)OC5C)C5(C)CC3(O)C(C)(C5CC(=O)OC)C14O2` (stereo not given), the cell viability in the assay on DLD1 [1] came to 1.09 ± 0.071; with HCT116, 1.12 ± 0.11; in the assay with SW480 [2], 1.08 ± 0.014. The “TCF/Wnt firefly luciferase reporter signal” value amounted to 1.045 ± 0.0071 in the assay with DLD1 [3] and 1.13 ± 0.014 with SW480 [4].

For `CC1(C)C2CC(=O)[C@]3(C)C(CC[C@@]4(C)[C@H](c5ccoc5)OC(=O)C5OC543)[C@@]2(C)[C@@H](O)C[C@H]1O` (stereo not given in full), the values for the cell viability in the assay on DLD1 [1], in the assay on HCT116 and in the assay with SW480 [2] were 0.996 ± 0.048, 1.04 ± 0.057 and 0.995 ± 0.05, respectively. The figures for the “TCF/Wnt firefly luciferase reporter signal” value in the assay with DLD1 [3] and with SW480 [4] were 1.01 ± 0.098 and 1.02 ± 0.054, respectively.

Turning to `C[N+]1(C)[C@@H]2C[C@@H](OC(=O)[C@H](CO)c3ccccc3)C[C@H]1[C@@H]1O[C@@H]12`, the results for the cell viability in the assay on DLD1 [1], in the assay on HCT116 and with SW480 [2] were 1.09 ± 0.021, 0.971 ± 0.069 and 1.035 ± 0.0071, respectively. For the same compound, the “TCF/Wnt firefly luciferase reporter signal” value in the assay with DLD1 [3] was found to be 0.9885 ± 0.005; with SW480 [4], 1.085 ± 0.0071.

Consider `O=C1C=C2C(=CCOC2O)O1` (stereo not given), for which the cell viability in the assay on DLD1 [1] is 0.883 ± 0.19; in the assay on HCT116, 0.606 ± 0.2; with SW480 [2], 0.9575 ± 0.0064. Further, the “TCF/Wnt firefly luciferase reporter signal” value in the assay on DLD1 [3] was found to be 0.993 ± 0.18; in the assay on SW480 [4], 0.499 ± 0.025.

Regarding `C[C@]12CCC(=O)C[C@@H]1CC[C@@H]1[C@@H]2CC[C@]2(C)C(=O)CC[C@@H]12` [5alpha-ANDROSTAN-3,17-DIONE], the cell viability was 0.895 ± 0.095 in the assay on DLD1 [1], 1.07 in the assay with HCT116 and 0.959 ± 0.052 in the assay on SW480 [2]. In addition, the results for the “TCF/Wnt firefly luciferase reporter signal” value in the assay on DLD1 [3] and in the assay with SW480 [4] were 0.959 ± 0.086 and 0.9525 ± 0.005, respectively.

Regarding `O=C1C=C2C=C[C@@H]3C[C@@]2(O1)[C@H]1CCCCN31`, the cell viability in the assay with DLD1 [1] turned out to be 1.1 ± 0.057; in the assay with HCT116 it was 1.11 ± 0.064; in the assay on SW480 [2], 1.02 ± 0.063. In addition, the “TCF/Wnt firefly luciferase reporter signal” value in the assay with DLD1 [3] came to 1.01 ± 0.023; in the assay with SW480 [4], 0.988 ± 0.013.

`O=C(O)c1cccc2nc3ccccc3nc12` [1-Phenazinecarboxylic acid]: the cell viability in the assay on DLD1 [1] came to 1.12 ± 0.16; in the assay on HCT116 it was 1.05; in the assay with SW480 [2], 1.32 ± 0.11. The “TCF/Wnt firefly luciferase reporter signal” value in the assay on DLD1 [3] turned out to be 0.986 ± 0.091; in the assay on SW480 [4], 1.03 ± 0.12.

Take `CN1[C@@H]2C[C@@H](OC(=O)[C@H](CO)c3ccccc3)C[C@H]1[C@@H]1O[C@@H]12`: the cell viability in the assay on DLD1 [1] is 1.04 ± 0.042; in the assay with HCT116, 1.07 ± 0.042; in the assay on SW480 [2] it was 0.99 ± 0.0099. Also, the figures for the “TCF/Wnt firefly luciferase reporter signal” value in the assay with DLD1 [3] and in the assay on SW480 [4] were 1.02 ± 0.1 and 1.035 ± 0.0071, respectively.

As for `C=C(C)[C@H]1Cc2c(ccc3c2O[C@@H]2COc4cc(OC)c(OC)cc4[C@@H]2C3=O)O1`, the cell viability in the assay with DLD1 [1] came to 0.851 ± 0.054; with HCT116, 0.637 ± 0.11; with SW480 [2], 1.01 ± 0.05. For the same compound, the “TCF/Wnt firefly luciferase reporter signal” value amounted to 0.738 ± 0.04 in the assay with DLD1 [3] and 0.753 ± 0.17 in the assay on SW480 [4].

Take `Cc1ccc(O)cc1.Cc1cccc(O)c1.Cc1ccccc1O`: the cell viability was 1.085 ± 0.0071 in the assay with DLD1 [1], 1.08 ± 0.14 with HCT116 and 1.01 ± 0.014 in the assay with SW480 [2]. Besides, the entries for the “TCF/Wnt firefly luciferase reporter signal” value in the assay on DLD1 [3] and with SW480 [4] were 1.09 ± 0.064 and 1.09 ± 0.057, respectively.

Turning to `CN1C[C@H](C(=O)N[C@]2(C)O[C@@]3(O)[C@@H]4CCCN4C(=O)[C@H](Cc4ccccc4)N3C2=O)C[C@@H]2c3cccc4[nH]cc(c34)C[C@H]21`, the cell viability worked out at 0.89 ± 0.098 with DLD1 [1], 0.878 ± 0.054 in the assay on HCT116 and 1 ± 0.037 with SW480 [2]. For the same compound, the “TCF/Wnt firefly luciferase reporter signal” value with DLD1 [3] turned out to be 0.9 ± 0.052; with SW480 [4] it was 0.884 ± 0.0057.

With `Oc1ccc2c3c1O[C@H]1[C@@H](O)CC[C@@]4(O)[C@@H](C2)N(CC2CCC2)CC[C@]314`, the cell viability with DLD1 [1] worked out at 1 ± 0.067; in the assay on HCT116, 1 ± 0.014; with SW480 [2] it was 0.942 ± 0.082. In addition, the “TCF/Wnt firefly luciferase reporter signal” value in the assay on DLD1 [3] was determined as 0.979 ± 0.03; with SW480 [4], 1.06 ± 0.064.

`CCC(C)C(=O)c1c(O)c(C)c2oc3c(C)c(O)c(C(=O)C(C)CC)c(O)c3c2c1O` (stereo not given): the cell viability was 0.997 ± 0.033 with DLD1 [1], 0.95 ± 0.11 with HCT116 and 0.998 ± 0.045 in the assay with SW480 [2]. The “TCF/Wnt firefly luciferase reporter signal” value in the assay on DLD1 [3] came out at 0.9565 ± 0.0035; with SW480 [4], 0.9575 ± 0.0092.

For the compound `Nc1ncn[nH]1`, the values for the cell viability in the assay with DLD1 [1], in the assay on HCT116 and in the assay with SW480 [2] were 0.973 ± 0.067, 1.09 ± 0.11 and 1 ± 0.029, respectively. Besides, the entries for the “TCF/Wnt firefly luciferase reporter signal” value with DLD1 [3] and in the assay with SW480 [4] were 0.957 ± 0.089 and 0.978 ± 0.012, respectively.
